{"source": "PubChem BioAssay AID939", "about": "(National Center for Advancing Translational Sciences (NCATS), 2007)", "note": "Results filed as inconclusive are left out. Calls of active or inactive are those of the source. Calls follow the shape of the dose curve; as a rule, active = well fitted activation curve with a large enough effect in the main read-out, with a control signal flat; inconclusive = small, poorly fitted or top-dose-only effect, or effect the other way, or a change in a side signal; inactive = no such curve, though single readings can be large or run the other way. Potency is read from the fitted curve at half-maximal effect.", "data": [{"test_system": "not listed separately", "experiment": "Confirmation Concentration-Response Assay for Agonists of the Thyroid Stimulating Hormone Receptor; as to activation: % of control where 0% means no effect", "conditions": "HEK293 TSHR-CNG cells, membrane potential dye, cAMP; measured here: parental HEK293 counter-screen max", "text": "(§1) NIH Chemical Genomics Center [NCGC] NIH Molecular Libraries Screening Centers Network [MLSCN] MLSCN Grant: 1 X01 MH080680-01 PI Name: Dr. Marvin Gershengorn, NIH NCGC Assay Overview: Thyroid Stimulating Hormone Receptor TSH is an alpha/beta heterodimeric glycoprotein hormone secreted from the anterior pituitary gland which belongs to the glycoprotein hormone family. The actions of TSH are mediated by a seven-transmembrane receptor, which upon TSH binding couples preferentially to the G-alpha (s) protein (Gs), resulting in activation of adenylate cyclase and increase in cyclic adenosine 3', 5' monophosphate (cAMP). The TSH receptor (THSR) is mainly expressed in thyroid follicular cells and regulates their growth and function. Recombinant TSH is used to activate TSHR in patients with thyroid cancer receiving thyroid hormone suppression therapy and to screen for residual tumor after surgery, but it is expensive and must be administered intramuscularly. An orally active small molecule TSHR agonist would serve as an invaluable research tool for studying TSHR pharmacology and physiology, and would have multiple advantages in therapeutic settings. However, no selective small molecule agonist of the TSH receptor exists, and no small molecule screen for TSHR agonists has ever been reported. This cell based assay utilized a cyclic nucleotide gated ion channel (CNG) as a biosensor for cAMP induction by potential TSHR agonists. TSHR cell line HEK 293 cells stably expressing the TSHR as well as a modified CNG were purchased from BD biosciences. Stimulation of cAMP production causes the CNG to open and subsequent membrane depolarization to occur. A fluorescent membrane potential dye (BD biosciences) was utilized to detect cAMP stimulation in TSHR cells. The cells were maintained in DMEM medium (Invitrogen) containing 10 % FBS (Hyclone), 100 units/ml Penicillin, 100 ug/ml Streptomycin (Invitrogen), and 250 ug/ml Geneticin (Invitrogen) and 1 ug/ml Puromycin (Invitrogen) at 37C in 5% CO2. HEK 293 cells expressing CNG but without TSHR (parental cells) were used in concert to control for compounds signaling through endogenous receptors and targets of HEK 293 cells.\n(§2) NCGC Assay Protocol Summary: High Throughput Screening. Freshly passaged cells (TSHR or parental) were dispensed into 1536-well assay plates at 4 ul/well in DMEM containing phenol red (Invitrogen), 10% FCS (Hyclone), and 100 units/ml Penicillin, 100 ug/ml Streptomycin (Invitrogen) and incubated at 37 C with 5% CO2 for 20 to 36 hrs before the robotic screening. The screen was initiated by addition of 4 ul/well membrane potential dye containing 100 uM RO 20-1724 (Sigma Aldrich), followed by 60 min incubation at room temperature to allow for dye equilibration across the cell membrane. 23 nl/well compound or control was then added to the assay plates, which were incubated for additional 30 min before reading a Envision fluorescence plate reader (Perkin Elmer) in bottom-read mode for fluorescence intensity (emission at 590 nm). Keywords: Thyroid-stimulating hormone TSH, TSHR, TSHR agonist, quantitative high throughput screening, qHTS, HTS, probe identification, CNG, cAMP, cyclic nucleotide gated ion channel PubChem", "units": {"max response": "%"}, "values": [{"smiles": "O=c1[nH]c(=O)n(Cc2ccco2)c(O)c1C=NC1CC1", "max response": 5.23}, {"smiles": "CCn1c(C)c(C(=O)O)c2cc(OC)ccc21", "max response": 6.15}, {"smiles": "C=CCN1C(=O)C2(C(C(=O)OCC)=C(N)Oc3c2c(=O)oc2ccccc32)c2ccccc21", "note": "(centres undefined)", "max response": -4.89}, {"smiles": "CCC(=NCC1CCCO1)c1c(O)n(Cc2ccccc2)c(=O)[nH]c1=O", "note": "(centres undefined)", "max response": 5.62}, {"smiles": "O=C(Nc1nc2ccccc2n1CCN1CCCC1)c1ccc(Cl)cc1", "max response": -11}, {"smiles": "CN(C)c1ccc(CN2CC=C(c3ccc(F)cc3)CC2)cc1", "max response": 5.57}, {"smiles": "CCOC(=O)C1=C(C)OC(N)=C(C(=O)OC)C12C(=O)Nc1ccc(Br)cc12", "note": "(centres undefined)", "max response": -4.55}]}, {"biological_target": "Thyrotropin receptor (Homo sapiens) (UniProt P16473)", "sequence (P16473 whole entry, looked up)": "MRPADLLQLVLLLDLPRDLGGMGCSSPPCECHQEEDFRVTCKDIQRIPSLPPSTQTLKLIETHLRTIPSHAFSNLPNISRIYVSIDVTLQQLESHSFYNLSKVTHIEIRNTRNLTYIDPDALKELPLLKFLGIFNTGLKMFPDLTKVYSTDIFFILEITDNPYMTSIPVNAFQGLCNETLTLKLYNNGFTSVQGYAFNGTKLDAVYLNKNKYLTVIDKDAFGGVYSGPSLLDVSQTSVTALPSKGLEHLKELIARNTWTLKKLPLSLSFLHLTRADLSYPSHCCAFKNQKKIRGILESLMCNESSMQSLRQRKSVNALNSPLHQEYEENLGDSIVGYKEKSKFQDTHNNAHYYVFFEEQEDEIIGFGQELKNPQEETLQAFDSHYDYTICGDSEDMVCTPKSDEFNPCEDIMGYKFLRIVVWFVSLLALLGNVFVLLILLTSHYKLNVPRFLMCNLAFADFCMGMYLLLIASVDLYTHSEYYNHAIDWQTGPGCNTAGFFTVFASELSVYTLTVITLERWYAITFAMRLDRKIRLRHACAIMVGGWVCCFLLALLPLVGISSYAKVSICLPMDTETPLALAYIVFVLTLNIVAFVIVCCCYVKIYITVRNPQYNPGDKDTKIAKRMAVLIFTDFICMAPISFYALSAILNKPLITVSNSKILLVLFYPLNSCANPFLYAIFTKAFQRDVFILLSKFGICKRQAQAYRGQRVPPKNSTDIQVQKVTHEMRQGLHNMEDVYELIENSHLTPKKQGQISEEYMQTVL", "experiment": "Confirmation Concentration-Response Assay for Agonists of the Thyroid Stimulating Hormone Receptor", "conditions": "HEK293 TSHR-CNG cells, membrane potential dye, cAMP; series mostly up to 25.6 µM; activation: at the top concentration", "text": "as §1, §2", "values": [{"smiles": "O=c1[nH]c(=O)n(Cc2ccco2)c(O)c1C=NC1CC1", "activation": "17.5% [at 32.9 µM] (inactive)"}, {"smiles": "CCn1c(C)c(C(=O)O)c2cc(OC)ccc21", "activation": "17.1% (inactive)"}, {"smiles": "C=CCN1C(=O)C2(C(C(=O)OCC)=C(N)Oc3c2c(=O)oc2ccccc32)c2ccccc21", "note": "(centres undefined)", "Potency": "5.01 µM (active)"}, {"smiles": "CCC(=NCC1CCCO1)c1c(O)n(Cc2ccccc2)c(=O)[nH]c1=O", "note": "(centres undefined)", "activation": "7.43% (inactive)"}, {"smiles": "O=C(Nc1nc2ccccc2n1CCN1CCCC1)c1ccc(Cl)cc1", "activation": "-94.7% (inactive)"}, {"smiles": "CN(C)c1ccc(CN2CC=C(c3ccc(F)cc3)CC2)cc1", "activation": "1.66% (inactive)"}, {"smiles": "CCOC(=O)C1=C(C)OC(N)=C(C(=O)OC)C12C(=O)Nc1ccc(Br)cc12", "note": "(centres undefined)", "activation": "8.97% (inactive)"}]}]}
